Inconclusive results are not listed. Active and inactive are the calls of the source. The calls were made as follows, unless noted: active = hit-call score of the fitted dose curve at least 0.9, where 1 is the maximum; inactive = score below 0.9.
How the values were obtained:
[1] = ACEA_ER_80hr: ACEA Biosciences xCELLigence Real-Time Cell Analysis on Estrogen Receptor Agonism for Proliferation (AID 2282667; active = hit-call score of the fitted dose curve at least 0.9, where 1 is the maximum); details: T47D proliferation, impedance (xCELLigence), 80 h
Procedure, shortened: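 Impedance readout (RT-CES) of T47D proliferation at 80 h post-dose; gain of signal vs DMSO baseline. Compounds: 8 conc, 1:4 serial, top 100 uM final, ≤0.5% DMSO; biological duplicate.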

[2] = ATG_CRE_CIS: Attagene CIS-FACTORIAL HepG2 Assay for human cAMP Responsive Element (CRE) binding protein 3 (AID 2282926); details: HepG2 CRE cis-reporter, Attagene multiplexed mRNA; actives raise or lower the signal
Procedure, shortened: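 Readout: fluorescently labelled reporter transcripts resolved by capillary electrophoresis after RT-PCR, taken 24 h post-dosing in transfected HepG2. Endogenous transcription factor activity drives each cis-element reporter; gain or loss of signal fitted relative to DMSO control.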

[3] = ATG_CMV_CIS: Attagene CIS-FACTORIAL HepG2 Assay for human CMV (Internal Marker) (AID 2282928); details: HepG2 CMV promoter reporter, transcription factor profiling; actives raise or lower the signal;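 also: endpoint acts as a background internal control marker rather than a target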
Procedure, shortened: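 Reporter transcripts from transfected HepG2 cells are isolated after 24 h of chemical dosing, reverse-transcribed and amplified. Fragments labeled with 6-FAM are cut with HpaI and quantified by capillary electrophoresis; DMSO defines baseline.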

[4] = ATG_DR4_LXR_CIS: Attagene CIS-FACTORIAL HepG2 Assay for human Liver X Receptor (LXR), DR4 submotif (AID 2282929); details: HepG2 Attagene DR4 cis-reporter, mRNA transcription; actives raise or lower the signal
Procedure, shortened: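 DR4 cis-reporter in HepG2, 24 h exposure. Detection: RT-PCR, 6-FAM labelling, CE fragment analysis. Endpoint fitted bidirectionally, DMSO = baseline.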

[5] = biological target: Aryl hydrocarbon receptor (Homo sapiens) (UniProt P35869); test: ATG_Ahr_CIS: Attagene CIS-FACTORIAL HepG2 Assay for human Aryl Hydrocarbon Receptor (Ahr) (AID 2282930); details: HepG2 AhR cis-factorial reporter transcription; actives raise or lower the signal
Procedure, shortened: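 Values derive from bidirectional fitting against DMSO negative control. Underlying signal: cis-element reporter mRNA in transiently transfected HepG2, harvested 24 h post-dose and measured by RT-PCR plus capillary electrophoresis.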

[6] = ATG_AP_1_CIS: Attagene CIS-FACTORIAL HepG2 Assay for human Activator Protein 1 (AP-1) (AID 2282931); details: HepG2 Attagene cis-factorial AP-1 reporter mRNA; actives raise or lower the signal
Procedure, shortened: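 Cis-regulated reporter units transiently expressed in HepG2 report endogenous transcription-factor activity. Signal: reporter mRNA at 24 h, via RT-PCR and fluorescent capillary electrophoresis. Endpoint derived by bidirectional fitting, DMSO as negative control.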

[7] = ATG_AP_2_CIS: Attagene CIS-FACTORIAL HepG2 Assay for human Activator Protein 2 (AP-2) (AID 2282932); details: HepG2 AP-2 cis-reporter, Attagene transcription factor profiling; actives raise or lower the signal
Procedure, shortened: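 Cells (HepG2) transfected with promoter-driven reporter constructs, treated 24 h. Total RNA reverse-transcribed, reporter cDNA PCR-amplified, FAM-labelled by primer extension, digested, resolved by capillary electrophoresis. Activity fitted both directions versus DMSO.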

[8] = ATG_BRE_CIS: Attagene CIS-FACTORIAL HepG2 Assay for human Bone Morphogenetic Protein (BMP) Response Element (BRE) (AID 2282933); details: HepG2 BMP response element reporter, Attagene transcription factor profiling; actives raise or lower the signal
Procedure, shortened: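 Fluorescence-labelled reporter cDNA fragments, separated by capillary electrophoresis, gave the signal for this component of a 52-readout multiplex. HepG2 cells were transfected, exposed to chemicals for 24 h, and compared with DMSO using bidirectional fitting.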

[9] = biological target: Retinoic acid receptor alpha (Homo sapiens) (UniProt P10276); test: ATG_DR5_RAR_CIS: Attagene CIS-FACTORIAL HepG2 Assay for human Retinoic Acid Receptor Alpha (RARE), DR5 submotif (AID 2282934); details: HepG2 Attagene cis-factorial RARE DR5 reporter, mRNA; actives raise or lower the signal
Procedure, shortened: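 Endpoint fitted in both directions relative to DMSO as negative control. It reflects DR5 cis-element reporter mRNA induction in transiently transfected HepG2 cells, measured 24 h after dosing through RT-PCR and fluorescent capillary electrophoresis.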

[10] = biological target: Transcription factor E2F1 (Homo sapiens) (UniProt Q01094); test: ATG_E2F_CIS: Attagene CIS-FACTORIAL HepG2 Assay for human E2F Transcription Factor 1 (AID 2282935); details: HepG2 Attagene cis-reporter, E2F reporter RNA transcripts; actives raise or lower the signal
Procedure, shortened: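 First, HepG2 cells were transfected with reporter transcription units. Next, they were dosed for 24 h. Then RNA was isolated, converted to cDNA, PCR-amplified, FAM-labeled, HpaI-digested and analyzed by capillary electrophoresis.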

[11] = ATG_E_Box_CIS: Attagene CIS-FACTORIAL HepG2 Assay for human Enhancer Box (E-box) (AID 2282936); details: HepG2 E-box cis-reporter transcription, actives raise or lower the signal
Procedure, shortened: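 Endogenous transcription factor activity was sensed in human HepG2 liver cells through transfected cis-promoter reporter units. After 24 h of dosing, total RNA was reverse-transcribed and reporter cDNA resolved by capillary electrophoresis.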

[12] = ATG_EGR_CIS: Attagene CIS-FACTORIAL HepG2 Assay for human Early Growth Response 1 (EGR1) (AID 2282938); details: HepG2 Attagene CIS-FACTORIAL EGR reporter mRNA; actives raise or lower the signal
Procedure, shortened: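 Endpoint derived by bidirectional fitting versus DMSO vehicle. Method: cis-promoter reporter units transfected into HepG2, 24 h dosing, RNA isolation, RT-PCR with 6-FAM primer extension and HpaI digestion, then capillary electrophoresis fluorescence detection.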

[13] = ATG_M_19_CIS: Attagene CIS-FACTORIAL HepG2 Assay for M19 Transcription Factor (Internal Marker) (AID 2282939); details: HepG2 Attagene CIS-FACTORIAL M19 internal marker reporter; actives raise or lower the signal
Procedure, shortened: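 HepG2, MRTU transient transfection, 24 h dosing. Total RNA → RT-PCR → 6-FAM primer extension → HpaI digest → CE fluorescence. Bidirectional curve fit, DMSO negative control.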

[14] = ATG_ERE_CIS: Attagene CIS-FACTORIAL HepG2 Assay for Estrogen Response Element (ERE) (AID 2282940); details: HepG2 ERE cis-reporter, Attagene RNA transcript; actives raise or lower the signal
Procedure, shortened: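 After a 24 h chemical treatment, RNA from reporter-transfected HepG2 cells is reverse-transcribed, PCR-amplified and fluorescently labelled. Fragments separated by capillary electrophoresis give reporter signal; DMSO serves as negative control.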

[15] = ATG_Ets_CIS: Attagene CIS-FACTORIAL HepG2 Assay for human Erythroblast Transformation Specific (ETS) (AID 2282941); details: HepG2 ETS cis-reporter transcription, actives raise or lower the signal
Procedure, shortened: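 Bidirectional fit versus DMSO of reporter mRNA signal, detected by RT-PCR and capillary electrophoresis in HepG2 cells transiently transfected with cis-element reporters and dosed 24 h.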

[16] = biological target: Hepatocyte nuclear factor 3-beta (Homo sapiens) (UniProt Q9Y261); test: ATG_FoxA2_CIS: Attagene CIS-FACTORIAL HepG2 Assay for human Forkhead box A2 (FOXA2) (AID 2282942); details: HepG2 cis-reporter transcription factor activity, 24 h; actives raise or lower the signal
Procedure, shortened: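 Measured: reporter mRNA induction or loss in HepG2 transiently carrying multiple cis-regulated reporter units, 24 h after dosing. Quantified by RT-PCR plus capillary electrophoresis, normalised to DMSO.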

[17] = ATG_FoxO_CIS: Attagene CIS-FACTORIAL HepG2 Assay for human Forkhead box O (FoxO) (AID 2282943); details: HepG2 Attagene cis-reporter, FoxO element, mRNA; actives raise or lower the signal
Procedure, shortened: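 Values reflect reporter mRNA induction or loss in HepG2 cells 24 h post-dosing, fitted bidirectionally with DMSO as negative control and baseline. Detection used RT-PCR and fluorescence capillary electrophoresis.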

[18] = ATG_GATA_CIS: Attagene CIS-FACTORIAL HepG2 Assay for human GATA Binding Protein (AID 2282944); details: HepG2 GATA cis-element reporter, Attagene multiplex mRNA; actives raise or lower the signal
Procedure, shortened: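 Cells: HepG2, transiently transfected with cis-regulated reporter transcription units. Exposure: 24 h. Detection: RT-PCR plus capillary electrophoresis of FAM-labeled fragments. Analysis: bidirectional, DMSO as baseline.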

[19] = ATG_M_61_CIS: Attagene CIS-FACTORIAL HepG2 Assay for M61 Transcription Factor (Internal Marker) (AID 2282937); details: HepG2 Attagene CIS-FACTORIAL M61 internal marker reporter; actives raise or lower the signal
Procedure, shortened: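 Background-control endpoint: HepG2 cells with cis-regulated reporter constructs, 24 h exposure, reporter mRNA detected via fluorescent primer extension and capillary electrophoresis; values from bidirectional fitting with DMSO baseline.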

[20] = biological target: CCAAT/enhancer-binding protein beta (Homo sapiens) (UniProt P17676); test: ATG_C_EBP_CIS: Attagene CIS-FACTORIAL HepG2 Assay for human CCAAT/Enhancer Binding Protein (C/EBP) beta (AID 2282927); details: HepG2 Attagene cis-factorial transcription factor reporter; actives raise or lower the signal
Procedure, shortened: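 Following a 24 h incubation with test chemical, transfected HepG2 cells yielded RNA whose reporter transcripts were quantified by RT-PCR and fluorescent capillary electrophoresis, with DMSO serving as baseline for bidirectional fitting.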

Measured: AC50

Sequence of Hepatocyte nuclear factor 3-beta (Homo sapiens) (Q9Y261 whole entry, looked up): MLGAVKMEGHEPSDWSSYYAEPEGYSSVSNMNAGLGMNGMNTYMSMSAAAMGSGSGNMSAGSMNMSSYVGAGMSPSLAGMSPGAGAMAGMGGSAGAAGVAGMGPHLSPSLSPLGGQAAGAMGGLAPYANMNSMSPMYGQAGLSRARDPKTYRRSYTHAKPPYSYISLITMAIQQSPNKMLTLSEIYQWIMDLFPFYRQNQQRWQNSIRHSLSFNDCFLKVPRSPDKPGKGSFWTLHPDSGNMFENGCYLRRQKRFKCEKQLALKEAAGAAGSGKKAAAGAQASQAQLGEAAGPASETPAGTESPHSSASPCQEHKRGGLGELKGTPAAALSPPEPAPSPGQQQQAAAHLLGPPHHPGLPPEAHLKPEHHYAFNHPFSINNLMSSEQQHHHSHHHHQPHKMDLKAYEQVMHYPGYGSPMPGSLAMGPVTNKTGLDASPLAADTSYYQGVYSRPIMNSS
Sequence of CCAAT/enhancer-binding protein beta (Homo sapiens) (P17676 whole entry, looked up): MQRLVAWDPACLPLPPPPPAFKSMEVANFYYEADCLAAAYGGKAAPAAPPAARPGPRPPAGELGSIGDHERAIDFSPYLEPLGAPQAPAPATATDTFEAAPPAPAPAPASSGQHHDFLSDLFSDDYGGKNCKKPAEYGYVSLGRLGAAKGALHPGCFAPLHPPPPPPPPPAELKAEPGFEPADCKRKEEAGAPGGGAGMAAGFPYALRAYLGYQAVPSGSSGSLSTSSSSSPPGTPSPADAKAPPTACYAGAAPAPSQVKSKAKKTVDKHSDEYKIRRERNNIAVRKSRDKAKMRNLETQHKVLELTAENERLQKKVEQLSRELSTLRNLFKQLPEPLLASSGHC
Sequence of Transcription factor E2F1 (Homo sapiens) (Q01094 whole entry, looked up): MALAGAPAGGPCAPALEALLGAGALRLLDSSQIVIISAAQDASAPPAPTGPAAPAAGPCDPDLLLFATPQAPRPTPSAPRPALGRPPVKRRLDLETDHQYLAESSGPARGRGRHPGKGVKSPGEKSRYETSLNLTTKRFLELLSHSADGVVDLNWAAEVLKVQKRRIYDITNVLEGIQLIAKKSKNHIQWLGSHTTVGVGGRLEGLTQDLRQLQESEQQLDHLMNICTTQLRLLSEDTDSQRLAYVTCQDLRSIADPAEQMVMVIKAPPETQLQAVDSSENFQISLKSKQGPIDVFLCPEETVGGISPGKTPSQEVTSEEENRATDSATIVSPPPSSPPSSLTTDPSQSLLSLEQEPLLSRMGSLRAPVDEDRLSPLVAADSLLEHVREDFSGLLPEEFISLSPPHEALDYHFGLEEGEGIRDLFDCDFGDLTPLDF
Sequence of Retinoic acid receptor alpha (Homo sapiens) (P10276 whole entry, looked up): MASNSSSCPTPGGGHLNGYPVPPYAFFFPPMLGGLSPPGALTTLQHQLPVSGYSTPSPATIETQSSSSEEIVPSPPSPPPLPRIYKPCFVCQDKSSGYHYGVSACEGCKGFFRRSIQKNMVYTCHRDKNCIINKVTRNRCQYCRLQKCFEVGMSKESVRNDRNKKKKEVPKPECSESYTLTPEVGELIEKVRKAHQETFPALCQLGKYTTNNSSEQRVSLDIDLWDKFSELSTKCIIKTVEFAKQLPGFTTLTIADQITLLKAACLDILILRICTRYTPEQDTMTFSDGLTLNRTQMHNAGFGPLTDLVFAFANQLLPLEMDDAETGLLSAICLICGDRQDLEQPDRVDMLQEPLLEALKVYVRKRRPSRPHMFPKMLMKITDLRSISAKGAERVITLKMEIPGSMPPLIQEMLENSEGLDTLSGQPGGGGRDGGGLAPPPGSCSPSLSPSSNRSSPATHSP
Sequence of Aryl hydrocarbon receptor (Homo sapiens) (P35869 whole entry, looked up): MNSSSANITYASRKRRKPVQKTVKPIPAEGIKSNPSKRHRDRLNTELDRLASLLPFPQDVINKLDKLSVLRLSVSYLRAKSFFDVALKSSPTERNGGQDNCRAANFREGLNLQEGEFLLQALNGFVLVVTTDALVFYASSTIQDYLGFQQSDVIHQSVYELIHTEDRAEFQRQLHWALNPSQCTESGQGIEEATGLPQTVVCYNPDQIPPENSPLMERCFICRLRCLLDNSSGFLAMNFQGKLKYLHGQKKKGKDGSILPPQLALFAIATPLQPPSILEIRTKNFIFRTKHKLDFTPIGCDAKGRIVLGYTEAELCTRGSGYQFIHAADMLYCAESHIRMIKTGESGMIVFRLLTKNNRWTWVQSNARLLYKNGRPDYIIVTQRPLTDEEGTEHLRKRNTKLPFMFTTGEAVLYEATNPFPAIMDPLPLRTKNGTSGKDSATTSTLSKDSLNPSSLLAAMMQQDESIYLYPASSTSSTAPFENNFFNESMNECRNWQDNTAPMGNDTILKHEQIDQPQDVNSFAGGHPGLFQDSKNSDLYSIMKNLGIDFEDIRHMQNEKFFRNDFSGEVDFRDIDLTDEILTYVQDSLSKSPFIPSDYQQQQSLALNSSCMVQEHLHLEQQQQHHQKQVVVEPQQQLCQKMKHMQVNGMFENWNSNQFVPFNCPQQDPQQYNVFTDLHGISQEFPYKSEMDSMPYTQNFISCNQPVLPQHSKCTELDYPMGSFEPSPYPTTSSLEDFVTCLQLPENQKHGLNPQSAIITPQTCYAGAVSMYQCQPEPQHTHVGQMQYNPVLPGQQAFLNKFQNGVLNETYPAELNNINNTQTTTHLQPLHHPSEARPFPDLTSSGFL

CCOC(=O)[C@H](O)[C@@H](O)C(=O)OCC
inactive: [1] | [2] | [3] | [4] | [5] | [6] | [7] | [8] | [9] | [10] | [11] | [12] | [13] | [14] | [15] | [16] | [17] | [18]

CCCCCCCC(=O)OCC(COC(=O)CCCCCCC)OC(=O)CCCCCCC
inactive: [1] | [2] | [3] | [4] | [5] | [6] | [7] | [8] | [9] | [10] | [11] | [12] | [13] | [14] | [15] | [16] | [17] | [18]

C=CCCCCCCCCOC(C)=O
inactive: [1] | [2] | [3] | [4] | [5] | [6] | [7] | [9] | [10] | [19] | [12] | [13] | [14] | [15] | [16] | [17] | [18]

CCCCC1CCC(=O)O1 (stereo unspecified)
inactive: [1] | [2] | [3] | [4] | [5] | [6] | [8] | [9] | [10] | [11] | [19] | [12] | [13] | [14] | [15] | [16] | [17] | [18]

O=C(O)/C=C/c1ccccc1
active: [1] 2.06 µM | [14] 42.5 µM
inactive: [20] | [3] | [4] | [5] | [6] | [7] | [8] | [9] | [10] | [11] | [19] | [12] | [13] | [15] | [16] | [17] | [18]

COc1ccc(C(=O)c2ccccc2)c(O)c1
active: [3] 79.6 µM | [4] 115 µM | [8] 158 µM | [12] 85.1 µM | [14] 5.69 µM
inactive: [1] | [2] | [5] | [7] | [9] | [10] | [11] | [19] | [13] | [15] | [16] | [17] | [18]

CC(C=O)c1ccccc1 (stereo unspecified)
inactive: [1] | [2] | [3] | [4] | [5] | [6] | [7] | [8] | [9] | [10] | [11] | [19] | [13] | [14] | [15] | [16] | [17] | [18]

CC(CCC(=O)O)(c1ccc(O)cc1)c1ccc(O)cc1
inactive: [2] | [3] | [4] | [5] | [6] | [7] | [8] | [9] | [10] | [11] | [13] | [16] | [17] | [18]
active: [1] 13.4 µM | [14] 50.4 µM

CC1C(C)(C)C2=C(C(=O)CCC2)C1(C)C (stereo unspecified)
inactive: [1] | [2] | [3] | [5] | [6] | [7] | [8] | [9] | [10] | [11] | [19] | [12] | [13] | [16] | [17] | [18]
active: [14] 26.6 µM

Nc1ccc(C(=O)OCCCOC(=O)c2ccc(N)cc2)cc1
inactive: [1] | [2] | [3] | [4] | [5] | [6] | [7] | [8] | [9] | [10] | [11] | [19] | [12] | [13] | [14] | [15] | [16] | [17] | [18]

CC(C)c1ccc(O)c(C(C)C)c1
inactive: [1] | [20] | [3] | [5] | [6] | [7] | [8] | [9] | [10] | [11] | [19] | [12] | [13] | [15] | [16] | [17] | [18]
active: [14] 41.2 µM

CCc1occc(=O)c1O
inactive: [1] | [20] | [3] | [4] | [6] | [7] | [10] | [19] | [12] | [13] | [14] | [15] | [16] | [17] | [18]
active: [5] 65.6 µM

C=Cc1ccc(OC(C)=O)cc1
active: [3] 13.1 µM | [14] 35.9 µM
inactive: [1] | [20] | [6] | [7] | [8] | [9] | [10] | [11] | [19] | [12] | [13] | [15] | [16] | [17] | [18]

CC1(C)[C@@H]2CC[C@@]1(C)C(=O)C2
inactive: [1] | [20] | [3] | [4] | [5] | [7] | [8] | [9] | [10] | [11] | [19] | [12] | [13] | [14] | [16] | [17] | [18]
